Experimental data taken from the supplement of paper PMC6518042.

These molecules were tested on Pectobacterium parmentieri SCC3193 (assay: DuctApe activity index (growth/respiration on compound as sole nutrient source, blank-subtracted) (activity index (0-3)); higher = stronger utilization of the compound, active = 3 or more). Conditions: nutrient role (plate category): carbon.
Description: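 Biolog Phenotype Microarray plates PM1, PM2A (carbon), PM3 (nitrogen) and PM4 (phosphorus/sulfur) inoculated with P. parmentieri SCC3193 in M9-C minimal salts medium with Biolog dye A, and read in the OmniLog for 46 h. Each well was tested in triplicate and the experiment was run twice. DuctApe computed a blank-subtracted activity index (AV, 0-3) from the mean curves; growth is positive at AV >= 3 and negative at AV <= 2.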

Structure (SMILES)	DuctApe activity index
N[C@@H](CCO)C(=O)O [L-Homoserine]	0 (inactive)
C=C(CC(=O)O)C(=O)O [Itaconic acid]	0 (inactive)
NCCCC[C@H](N)C(=O)O [L-Lysine]	0 (inactive)
NCCC[C@H](N)C(=O)O [L-Ornithine]	0 (inactive)
OC1OC[C@@H](O)[C@H](O)[C@H]1O (stereo partly drawn) [D-Xylose]	3 (active)
OC[C@H]1O[C@@H]2O[C@H]3[C@H](O)[C@@H](O)[C@@H](O[C@H]4[C@H](O)[C@@H](O)[C@@H](O[C@H]5[C@H](O)[C@@H](O)[C@@H](O[C@H]6[C@H](O)[C@@H](O)[C@@H](O[C@H]7[C@H](O)[C@@H](O)[C@@H](O[C@H]8[C@H](O)[C@@H](O)[C@@H](O[C@H]1[C@H](O)[C@H]2O)O[C@@H]8CO)O[C@@H]7CO)O[C@@H]6CO)O[C@@H]5CO)O[C@@H]4CO)O[C@@H]3CO [b-Cyclodextrin]	0 (inactive)
O=C(O)C[C@@H](O)C(=O)O [D-Malic acid]	0 (inactive)
O=C1O[C@@H]([C@H](O)CO)[C@H](O)[C@H]1O [D-Galactonic acid-g-Lactone]	3 (active)
N[C@@H](CO)C(=O)O [L-Serine]	3 (active)
CCCC(=O)C(=O)O [a-Keto-Valeric acid]	0 (inactive)
CC(=O)N[C@@H]1[C@@H](O)[C@H](O)[C@@H](CO)O[C@@H]1O [N-Acetyl-D-Glucosamine]	3 (active)
O=C(O)/C=C/C(=O)O [Fumaric acid]	3 (active)
O=C(O)Cc1cccc(O)c1 [m-Hydroxyphenyl Acetic acid]	0 (inactive)
OCC1(O)OC[C@H](O)[C@@H](O)[C@@H]1O (stereo partly drawn) [L-Sorbose]	0 (inactive)
O=P(O)(O)O[C@H]1O[C@H](CO)[C@@H](O)[C@H](O)[C@H]1O [D-Glucose-1-Phosphate]	0 (inactive)
O=C(O)CC(O)(CC(=O)O)C(=O)O [Citric acid]	2 (inactive)
O=C(O)Cc1ccc(O)cc1 [p-Hydroxyphenyl Acetic acid]	0 (inactive)
CO[C@H]1O[C@H](CO)[C@@H](O)[C@H](O)[C@@H]1O [a-Methyl-D-Mannoside]	0 (inactive)
O=C(O)[C@H]1O[C@@H](O)[C@H](O)[C@@H](O)[C@H]1O [Pectin]	3 (active)

Same assay, conditions: nutrient role (plate category): nitrogen

Structure (SMILES)	DuctApe activity index
N[C@@H](CCO)C(=O)O [L-Homoserine]	0 (inactive)
NCCCC[C@H](N)C(=O)O [L-Lysine]	0 (inactive)
O=C(O)CC[C@@H](C(=O)O)N1C(=O)c2ccccc2C1=O [N-Phthaloyl-L-Glutamic acid]	0 (inactive)
NCCC[C@H](N)C(=O)O [L-Ornithine]	0 (inactive)
N[C@@H](CO)C(=O)O [L-Serine]	1 (inactive)
Nc1cc[nH]c(=O)n1 [Cytosine]	0 (inactive)
CC(=O)N[C@@H]1[C@@H](O)[C@H](O)[C@@H](CO)O[C@@H]1O [N-Acetyl-D-Glucosamine]	3 (active)
Nc1nc2[nH]cnc2c(=O)[nH]1 [Guanine]	0 (inactive)
N[C@@H](Cc1c[nH]c2ccccc12)C(=O)O [L-Tryptophan]	1 (inactive)
NC(=O)NC1NC(=O)NC1=O (stereo not given) [Allantoin]	0 (inactive)

Same assay, conditions: nutrient role (plate category): phosphate & sulphur

Structure (SMILES)	DuctApe activity index
Nc1nc2c(ncn2[C@@H]2O[C@H](CO)[C@@H](OP(=O)(O)O)[C@H]2O)c(=O)[nH]1 [Guanosine 3`-Monophosphate]	2 (inactive)
O=C(O)COP(=O)(O)O [Phospho-Glycolic acid]	1 (inactive)
CCCCS(=O)(=O)O [Butane Sulfonic acid]	1 (inactive)
O=P(O)(O)CP(=O)(O)O [Methylene Diphosphonic acid]	0 (inactive)
Nc1ccn([C@@H]2O[C@H](COP(=O)(O)O)[C@@H](O)[C@H]2O)c(=O)n1 [Cytidine 5`-Monophosphate]	1 (inactive)
Nc1ncnc2c1ncn2[C@@H]1O[C@H](CO)[C@@H](OP(=O)(O)O)[C@H]1O [Adenosine 3`-Monophosphate]	2 (inactive)
O=C(O)C(O)COP(=O)(O)O [D-3-Phospho-Glyceric acid]	2 (inactive)
N[C@H](COP(=O)(O)O)C(=O)O [O-Phospho-D-Serine]	2 (inactive)
O=P(O)(O)O[C@H]1O[C@H](CO)[C@@H](O)[C@H](O)[C@H]1O [D-Glucose-1-Phosphate]	1 (inactive)
OC[C@H]1O[C@@H](S)[C@H](O)[C@@H](O)[C@@H]1O [1-Thio-b-D-Glucose]	0 (inactive)
Nc1ccn([C@@H]2O[C@H](CO)[C@@H](OP(=O)(O)O)[C@H]2O)c(=O)n1 [Cytidine 3`-Monophosphate]	2 (inactive)
